# Results reported in ChEMBL document CHEMBL1961873, “Compounds: GSK PKIS; Assays: Nanosyn kinase panel” (2012).
# What was measured:
# [1] = molecular target: Dual specificity protein kinase CLK3 (Homo sapiens) (UniProt P49761); settings: at 1 µM;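 note: each value is the mean inhibition of CLK3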
# [2] = molecular target: Dual specificity tyrosine-phosphorylation-regulated kinase 1A (Homo sapiens) (UniProt Q13627); settings: at 0.1 µM
# [3] = molecular target: Dual specificity tyrosine-phosphorylation-regulated kinase 1A (Homo sapiens) (UniProt Q13627); settings: at 1 µM
# [4] = molecular target: Dual specificity tyrosine-phosphorylation-regulated kinase 1B (Homo sapiens) (UniProt Q9Y463); settings: at 0.1 µM
# Chain of Dual specificity tyrosine-phosphorylation-regulated kinase 1B (Homo sapiens) (Q9Y463 whole entry, looked up): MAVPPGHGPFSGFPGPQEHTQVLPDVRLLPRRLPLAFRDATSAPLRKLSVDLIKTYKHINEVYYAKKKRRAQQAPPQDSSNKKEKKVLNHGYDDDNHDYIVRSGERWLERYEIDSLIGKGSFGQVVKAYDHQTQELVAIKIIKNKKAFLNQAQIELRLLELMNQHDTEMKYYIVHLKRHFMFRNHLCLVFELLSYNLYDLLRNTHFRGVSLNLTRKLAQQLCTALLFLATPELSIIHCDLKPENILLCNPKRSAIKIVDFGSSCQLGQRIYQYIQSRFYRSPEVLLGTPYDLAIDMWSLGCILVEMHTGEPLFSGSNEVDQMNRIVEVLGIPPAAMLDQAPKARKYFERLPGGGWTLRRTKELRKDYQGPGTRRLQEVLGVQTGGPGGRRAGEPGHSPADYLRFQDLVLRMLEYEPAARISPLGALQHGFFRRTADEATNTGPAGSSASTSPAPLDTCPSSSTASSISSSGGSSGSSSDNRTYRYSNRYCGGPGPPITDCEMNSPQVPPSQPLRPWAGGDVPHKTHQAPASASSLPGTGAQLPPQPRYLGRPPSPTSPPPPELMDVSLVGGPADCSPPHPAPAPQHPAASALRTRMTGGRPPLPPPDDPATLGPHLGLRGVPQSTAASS
# [5] = molecular target: Dual specificity tyrosine-phosphorylation-regulated kinase 1B (Homo sapiens) (UniProt Q9Y463); settings: at 1 µM
# [6] = molecular target: T1, Dual specificity tyrosine-phosphorylation-regulated kinase 2 (Homo sapiens) (UniProt Q92630); settings: at 0.1 µM
# T1 sequence (whole entry): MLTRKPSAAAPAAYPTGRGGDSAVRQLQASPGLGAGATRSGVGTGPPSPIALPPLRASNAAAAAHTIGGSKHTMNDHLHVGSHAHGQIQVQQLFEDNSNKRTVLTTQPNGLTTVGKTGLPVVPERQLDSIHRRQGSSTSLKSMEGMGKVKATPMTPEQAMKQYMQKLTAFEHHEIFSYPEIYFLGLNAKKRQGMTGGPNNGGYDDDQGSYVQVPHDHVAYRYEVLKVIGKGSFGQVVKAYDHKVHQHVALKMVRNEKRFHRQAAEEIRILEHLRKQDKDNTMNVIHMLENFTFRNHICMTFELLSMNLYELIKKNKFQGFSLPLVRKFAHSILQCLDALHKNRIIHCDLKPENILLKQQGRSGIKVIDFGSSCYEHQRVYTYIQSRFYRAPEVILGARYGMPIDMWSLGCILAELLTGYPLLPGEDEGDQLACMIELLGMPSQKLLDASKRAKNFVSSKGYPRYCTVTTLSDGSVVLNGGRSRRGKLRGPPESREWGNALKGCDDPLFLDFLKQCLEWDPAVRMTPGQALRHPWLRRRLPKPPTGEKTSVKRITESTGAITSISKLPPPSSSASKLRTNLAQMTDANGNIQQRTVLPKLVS
# [7] = molecular target: T1, Dual specificity tyrosine-phosphorylation-regulated kinase 2 (Homo sapiens); settings: at 1 µM
# [8] = molecular target: Glycogen synthase kinase-3 alpha (Homo sapiens) (UniProt P49840); settings: at 0.1 µM
# Chain of Glycogen synthase kinase-3 alpha (Homo sapiens) (P49840 2-483 limits assumed): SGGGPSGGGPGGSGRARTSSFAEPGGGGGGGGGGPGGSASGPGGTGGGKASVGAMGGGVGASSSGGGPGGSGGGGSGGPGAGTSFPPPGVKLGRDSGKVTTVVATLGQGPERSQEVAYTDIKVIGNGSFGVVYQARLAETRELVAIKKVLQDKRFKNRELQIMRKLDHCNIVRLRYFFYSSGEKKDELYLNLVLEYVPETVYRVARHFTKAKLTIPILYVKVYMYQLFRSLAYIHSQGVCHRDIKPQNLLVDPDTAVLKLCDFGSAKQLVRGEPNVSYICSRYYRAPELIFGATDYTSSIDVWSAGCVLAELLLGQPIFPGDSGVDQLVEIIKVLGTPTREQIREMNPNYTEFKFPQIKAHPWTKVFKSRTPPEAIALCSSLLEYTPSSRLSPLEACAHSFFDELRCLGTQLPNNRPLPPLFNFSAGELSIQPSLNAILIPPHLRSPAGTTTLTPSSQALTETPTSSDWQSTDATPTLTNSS
# [9] = molecular target: Glycogen synthase kinase-3 alpha (Homo sapiens) (UniProt P49840); settings: at 1 µM
# [10] = molecular target: Glycogen synthase kinase-3 beta (Homo sapiens) (UniProt P49841); settings: at 0.1 µM;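 note: values are mean percent inhibition of GSK3B activity, from the GSK Published Kinase Inhibitor Set (PKIS) screening dataset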
# Chain of Glycogen synthase kinase-3 beta (Homo sapiens) (P49841 whole entry, looked up): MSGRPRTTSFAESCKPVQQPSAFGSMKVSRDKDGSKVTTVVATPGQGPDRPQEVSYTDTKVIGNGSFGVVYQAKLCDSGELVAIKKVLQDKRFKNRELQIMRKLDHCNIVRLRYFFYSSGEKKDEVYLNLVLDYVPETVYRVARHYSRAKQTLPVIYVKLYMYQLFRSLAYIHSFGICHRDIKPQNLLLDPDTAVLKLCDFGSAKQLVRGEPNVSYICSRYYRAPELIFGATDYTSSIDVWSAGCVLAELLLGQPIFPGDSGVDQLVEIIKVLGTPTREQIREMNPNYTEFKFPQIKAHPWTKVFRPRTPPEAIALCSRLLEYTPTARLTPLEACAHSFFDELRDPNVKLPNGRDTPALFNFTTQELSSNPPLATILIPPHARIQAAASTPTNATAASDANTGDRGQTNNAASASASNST
# Chain of Dual specificity protein kinase CLK3 (Homo sapiens) (P49761 whole entry, looked up): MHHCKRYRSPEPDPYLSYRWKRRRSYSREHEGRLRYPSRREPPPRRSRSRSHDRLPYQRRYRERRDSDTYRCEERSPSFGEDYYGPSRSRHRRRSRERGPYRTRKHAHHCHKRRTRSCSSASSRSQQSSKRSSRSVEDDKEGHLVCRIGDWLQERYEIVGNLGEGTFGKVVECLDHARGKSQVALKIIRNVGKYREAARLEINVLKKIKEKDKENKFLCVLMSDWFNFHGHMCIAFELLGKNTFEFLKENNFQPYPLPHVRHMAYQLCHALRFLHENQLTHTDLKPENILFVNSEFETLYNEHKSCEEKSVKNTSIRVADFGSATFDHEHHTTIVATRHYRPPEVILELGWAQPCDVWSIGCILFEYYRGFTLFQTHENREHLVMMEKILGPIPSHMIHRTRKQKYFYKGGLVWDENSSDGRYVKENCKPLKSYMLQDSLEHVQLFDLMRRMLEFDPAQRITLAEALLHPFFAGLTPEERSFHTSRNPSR
SMILES,inhibition [1] [%],inhibition [2] [%],inhibition [3] [%],inhibition [4] [%],inhibition [5] [%],inhibition [6] [%],inhibition [7] [%],inhibition [8] [%],inhibition [9] [%],inhibition [10] [%]
Nc1nc(-c2cccc(Cl)c2)c(-c2ccc3ncccc3n2)s1,3.8,6.62,31.8,-0.12,12.7,3.16,5.31,3.74,11.2,2.21
CS(=O)(=O)CCNCc1coc(-c2ccc3ncnc(Nc4ccc(OCc5ccccc5)cc4)c3c2)c1,0.66,1.48,2.33,-0.25,1.83,3.02,4.76,2.99,4.78,2.21
COc1cc(N2CCN(C(C)C)CC2)ccc1Nc1nc(Nc2ccc(F)cc2C(N)=O)c2cc[nH]c2n1,13.2,45.2,86.5,49.1,76.6,5.36,36.4,3.88,5.19,2.71
CCn1c(-c2nonc2N)nc2cnc(Oc3cccc(NC(=O)c4ccc(N(C)C)cc4)c3)cc21,0.75,0.93,5.38,-0.45,4.48,1,2.79,8.94,46.6,6.2
CN1CCC(n2cnc(-c3ccc(F)cc3)c2-c2ccnc(Nc3ccccc3)n2)CC1,0.59,1.28,2.82,0.22,0.48,1.36,3.27,3.08,12.7,4.95
CN1CCC(n2cnc(-c3ccc(F)cc3)c2-c2ccnc(N)n2)CC1,1.25,1.69,6.19,0.68,2.08,2.29,12.5,1.36,7.39,1.11
COc1ccc(-c2nn3ncccc3c2-c2ccnc(Nc3ccc4c(c3)OCCO4)n2)cc1,-0.46,-0.47,-2.81,-0.35,-3.65,0.08,-3.08,0.99,2.53,-0.07
N#Cc1c(NC(=O)CN2CCOCC2)sc2c1CCCC2,7.77,7.33,11,4.95,8.26,1.96,4.75,10.6,9.38,11
CC(=O)NCc1cccc(C#Cc2cncnc2Nc2ccc(OCc3cccc(F)c3)c(Cl)c2)c1,0.27,1.8,6.71,0.66,1.17,1.17,-0.66,3.24,8.35,2.82
Cc1cccc(Nc2ncc(-c3ccccc3)o2)c1,0.79,1.29,4.26,0.51,2.16,3.21,5.94,4.32,12.3,3.23
COc1ccc2c(-c3ccnc(Nc4cccc(OC(F)(F)F)c4)n3)cnn2n1,52.8,16,60.8,32.6,77.2,4.32,16,28.1,81.1,21.2
CCOc1ccc2c(-c3ccnc(Nc4cccc(C(F)(F)F)c4)n3)cnn2n1,6.13,-0.46,6.48,1.37,21,1.79,0.78,12.1,46.1,5.68
O=C(O[C@H]1CN[C@H](C#Cc2cc3ncnc(Nc4ccc(Cc5ccccc5)cc4)c3s2)C1)N1CCOCC1,0.23,1.9,-0.14,1.3,2.47,2.26,0.33,2.45,3.62,0.78
Fc1ccc(-c2nn3ccccc3c2-c2ccncc2)cc1,0.88,0.99,3.18,0.03,2.03,0.76,1.76,1.02,6.14,1.33
CCN1CCC(CC(=O)Nc2n[nH]c3nnc(-c4cccc(F)c4F)cc23)CC1,2.16,10.4,53.1,7.85,46.9,1.7,5.64,88.8,93.9,85
CCn1c(-c2nonc2N)nc2c(C#CC(C)(C)O)nc(OC[C@H](N)c3ccccc3)cc21,0.92,1.72,2.24,0.98,2.57,3.62,4.79,36.8,73.6,30
